AMA1-RON2 inh: inhibitors of Plasmodium falciparum AMA1-RON2 interaction | hit rate 0.2% among 360,000 | Potency, µM (titrated, usually from 58.2 µM), usual class: inhibitors | AlphaScreen AMA1-biotinylated RON2 peptide binding | AID 720542; further: nearly all actives have a fitted effect of over 45% in size
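AMA1 (3D7) with his tag at 25 nM final met compounds first, then biotinylated RON2 peptide at 25 nM; detection used donor plus acceptor beads, 10 µg/mL apiece, read by AlphaScreen after 30 min at room temperature.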
RE007 growth inh: less growth of the S. pombe RE007 Vpr strain. S. pombe RE007 Vpr strain, BacTiter-Glo ATP luminescence, 24 h. Potency, µM (top dose mostly 92.2 µM), actives largely listed as inhibitors. hit rate 0.21% among 360,000; active means well fitted falling curve with a large enough effect; inconclusive means small, poorly fitted or top-dose-only effect; inactive means no such curve, though single readings can be large or run the other way; further: nearly all actives have a fitted effect of over 50% in size
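Fission yeast RE007 carrying one integrated HIV-1 vpr copy, seeded at OD 0.01 in PMG+AL medium with 23 nL pinned compound. Grown 24 h at 30 degrees; viability read by BacTiter-Glo luminescence after 5 min.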
Tb PYK inh: T. brucei pyruvate kinase inhibition. TbPYK enzyme, Kinase-Glo Plus ATP luminescence, 45 min. AID 624173. hit rate 0.12% among 410,000. Q57TT1. Potency, µM (series often up to 76.8 µM), hits mostly inhibitors; further: nearly all actives have a fitted effect of over 50% in size
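Assay buffer: 50 mM TEA pH 7.2, 100 mM KCl, 10 mM MgCl2, 0.05% BSA, 0.01% Tween-20. Pyruvate kinase from T. brucei plus substrate met compound, then ADP (130 uM final). Luminescence was read post 45 min RT.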
LmPK inhibitor: inhibitors of Leishmania mexicana pyruvate kinase | Q27686 | purified LmPK, Kinase-Glo ATP luminescence, 1 h | Potency, µM (titrated, usually from 57.5 µM), usual class: inhibitors | hit rate 0.37% among 290,000 | AID 1721
Target sequence (Q27686 whole entry, looked up): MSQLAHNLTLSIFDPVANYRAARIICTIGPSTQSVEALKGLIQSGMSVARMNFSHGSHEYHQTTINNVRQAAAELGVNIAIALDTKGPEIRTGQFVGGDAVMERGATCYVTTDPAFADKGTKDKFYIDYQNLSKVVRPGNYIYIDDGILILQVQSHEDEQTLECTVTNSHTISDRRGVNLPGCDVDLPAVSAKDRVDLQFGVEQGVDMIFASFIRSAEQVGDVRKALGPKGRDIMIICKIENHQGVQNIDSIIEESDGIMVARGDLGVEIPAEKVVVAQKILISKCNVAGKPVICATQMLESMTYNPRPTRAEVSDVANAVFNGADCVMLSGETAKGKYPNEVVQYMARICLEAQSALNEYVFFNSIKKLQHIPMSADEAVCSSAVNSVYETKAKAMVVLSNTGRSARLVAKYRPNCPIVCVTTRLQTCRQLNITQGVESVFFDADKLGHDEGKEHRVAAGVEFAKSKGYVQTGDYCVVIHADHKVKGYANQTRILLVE
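Kinase-Glo luminescence read after 1 h RT reaction of 0.1 nM LmPK with 0.5 mM PEP and 0.1 mM ADP. Activity scaled between uninhibited and enzyme-free controls.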
SARS PLpro yeast-1: SARS-CoV PLP inhibition in yeast. S. cerevisiae expressing SARS-CoV PLpro, growth rescue. Potency, µM (highest dose often 32.9 µM), usual class: activators. hit rate 0.19% among 330,000; calls by dose curve; further: nearly all actives have a fitted effect of over 55% in size
SARS PLpro yeast-2: Inhibits SARS-CoV PLP in yeast, hit validation; shares compounds with SARS PLpro yeast-1; yeast expressing SARS-CoV PLpro, growth phenotype rescue; calls only; hit rate 19% among 1,000; AID 652038; call rule not given here
Large screens that a line does not name were inactive (follow-up assays come after a bar, where shown). Shown are actives, neighbours in structure and some others; about 0.81% of the full set was active somewhere. Unless noted, the call rests on the fitted dose curve; in most records, active means well fitted curve in the direction sought with a large enough effect; inconclusive means small, poorly fitted or top-dose-only effect, or another doubt; inactive means no such curve, though single readings can be large; an effect the other way counts as inactive or inconclusive.

COc1ccc(-c2cn(CCC(=O)O)c(-c3ccc(Cl)nc3)n2)cc1	SARS PLpro yeast-1 inconclusive (no result: LmPK inhibitor) | SARS PLpro yeast-2 inactive
COc1ccccc1C(=O)NC(=S)Nc1ccc(NC(=O)c2cccs2)cc1	SARS PLpro yeast-1 inconclusive | SARS PLpro yeast-2 inactive
Cc1cc(-n2ccnc2)n2c(nc3ccccc32)c1C#N	SARS PLpro yeast-1 inconclusive | SARS PLpro yeast-2 inconclusive
CCc1nc(Cl)c(C#N)c2c1CCCC2	SARS PLpro yeast-1 4µM | SARS PLpro yeast-2 inactive
Cc1cc(C(=O)N/N=C/c2cc(Br)cc([N+](=O)[O-])c2O)c2ccccc2n1	AMA1-RON2 inh 35µM, SARS PLpro yeast-1 1.8µM | SARS PLpro yeast-2 inactive
CCN1C(=O)c2ccccc2C1Nc1cccc(OCCN2CCCCC2)c1 (configuration not stated)	none (no result: AMA1-RON2 inh, RE007 growth inh, LmPK inhibitor, SARS PLpro yeast-1)
Cc1c(Cl)cnc(NC(=O)COC(=O)c2ccc3ncsc3c2)c1Cl	none
CCOc1ccc(CNC(=O)C2CCN(S(=O)(=O)c3ccc4c(c3)CCCC(=O)N4)CC2)cc1	SARS PLpro yeast-1 inconclusive | SARS PLpro yeast-2 active
COc1cccc(CNS(=O)(=O)c2ccc3c(c2)N(C)CCO3)c1	none
O=C(Cc1csc(N2CCOCC2)n1)N/N=C/c1ccc(O)c(O)c1O	AMA1-RON2 inh inconclusive, SARS PLpro yeast-1 10µM | SARS PLpro yeast-2 inactive
CC1(C)CC(=O)C2=C(C1)NC(SCC(=O)Nc1ccccc1)=C(C#N)C21CCCCC1	none
S=c1[nH]nc(-c2ccc(Cl)cc2)n1-c1ccc(Cl)cc1	Tb PYK inh inconclusive, LmPK inhibitor inconclusive
O=C1CCCc2cc(S(=O)(=O)N3CCC(C(=O)NCc4ccccc4)CC3)ccc2N1	none
CCCCn1c(N)c(N(CCC(C)C)C(=O)C2CCCN(C(=O)c3ccc(Cl)cc3)C2)c(=O)[nH]c1=O (configuration not stated)	none (no result: LmPK inhibitor)
Nc1cccc(S(=O)(=O)N2CCCN(S(=O)(=O)c3ccc4c(c3)OCCO4)CC2)c1	none (no result: AMA1-RON2 inh, RE007 growth inh, LmPK inhibitor, SARS PLpro yeast-1)
O=C(Cn1cnc2ccccc21)OCC(=O)N1CCCCC1	none (no result: LmPK inhibitor)
O=C(COC(=O)c1ccccc1NCCO)NNC(=O)c1cccs1	SARS PLpro yeast-1 inconclusive (no result: LmPK inhibitor) | SARS PLpro yeast-2 inactive
CC1Cc2ccccc2N1c1nc(C2CC2)nc2c1nnn2Cc1ccccc1 (configuration not stated)	SARS PLpro yeast-1 inconclusive | SARS PLpro yeast-2 active
Cn1cnc(C(=O)NCc2ccccc2)c1C(=O)NCc1ccccc1	none (no result: LmPK inhibitor)
CC1Cc2ccccc2N1c1ncnc2c1nnn2Cc1ccccc1 (configuration not stated)	none
CC(C)C[C@@H](NC(=O)[C@@H](COC(C)(C)C)NC(=O)[C@H](Cc1ccc(O)cc1)NC(=O)[C@@H](CO)NC(=O)[C@@H](Cc1c[nH]c2ccccc12)NC(=O)[C@@H](Cc1cnc[nH]1)NC(=O)[C@@H]1CCC(=O)N1)C(=O)N[C@H](CCCN=C(N)N)C(=O)N1CCC[C@H]1C(=O)NNC(N)=O	none (no result: AMA1-RON2 inh, RE007 growth inh, LmPK inhibitor, SARS PLpro yeast-1)
Cc1ccccc1C(=O)Nc1cccc(C(=O)N/N=C/c2cc(Cl)cc([N+](=O)[O-])c2O)c1	AMA1-RON2 inh inconclusive, SARS PLpro yeast-1 7.9µM | SARS PLpro yeast-2 inconclusive
N#CC(c1ccc(Cl)cc1)c1c(Cl)cc(-n2ncc(=O)[nH]c2=O)cc1Cl (configuration not stated)	none (no result: AMA1-RON2 inh, RE007 growth inh, LmPK inhibitor, SARS PLpro yeast-1)
COc1ccc(C(=O)COC(=O)c2cccs2)cc1	RE007 growth inh inconclusive, Tb PYK inh inconclusive (no result: LmPK inhibitor)
C=C[C@]1(C)C[C@@H](OC(=O)CO)[C@]2(C)C(C)CC[C@]3(CCC(=O)[C@H]32)[C@@H](C)[C@@H]1O (some centres not stated)	none (no result: AMA1-RON2 inh, RE007 growth inh, LmPK inhibitor, SARS PLpro yeast-1)
Cc1cccc(OCc2cc(=O)n3c(-c4ccccc4)csc3n2)c1C	none (no result: AMA1-RON2 inh, RE007 growth inh, LmPK inhibitor, SARS PLpro yeast-1)
O=C(NCc1n[nH]c(=S)n1-c1cccc(Cl)c1)c1cccs1	Tb PYK inh inconclusive
CC(=O)O[C@@H]1[C@@]2(C)O[C@H]2CC[C@]23O[C@H]2[C@H](OC3=O)C2=C(C)C(=O)O[C@@]21O	SARS PLpro yeast-1 inconclusive | SARS PLpro yeast-2 inactive
Cc1ccc(C)c(N2CCN(C(=O)C3CCCN(S(=O)(=O)c4c(C)[nH]c(=O)[nH]c4=O)C3)CC2)c1 (configuration not stated)	SARS PLpro yeast-1 10µM | SARS PLpro yeast-2 inactive
O=C(O)c1ccc(N2C(=O)CC(N3CCC(c4nc5ccccc5[nH]4)CC3)C2=O)cc1 (configuration not stated)	none
C/C(=N\NC(=O)Cc1csc(N2CCOCC2)n1)c1ccccc1	SARS PLpro yeast-1 inconclusive (no result: Tb PYK inh)
Cc1cc(C(=O)N/N=C/c2cc([N+](=O)[O-])ccc2O)c2ccccc2n1	AMA1-RON2 inh inconclusive, SARS PLpro yeast-1 3.2µM | SARS PLpro yeast-2 inactive
CCCCOC(=O)C[N+](C)(C)CCOC1CC2CCC1(C)C2(C)C (configuration not stated)	none (no result: SARS PLpro yeast-1) | SARS PLpro yeast-2 inactive
CC1CCN(C(=O)NC(=O)c2ccccc2)CC1	none
O=C(CCn1cnc(-c2ccccc2)c1-c1ccccc1)N/N=C/c1ccccc1O	SARS PLpro yeast-1 10µM | SARS PLpro yeast-2 inactive
O=C(N/N=C/c1cc([N+](=O)[O-])ccc1O)c1cc(-c2ccccc2)nc2ccccc12	none (no result: SARS PLpro yeast-1) | SARS PLpro yeast-2 active
O=C(CCn1cnc(-c2ccccc2)c1-c1ccccc1)N/N=C/c1ccc(O)cc1	none
COCCN1C[C@@H](CO)O[C@@H](n2cnc3c(N4CCN(c5ccccc5)CC4)ncnc32)C1	none (no result: LmPK inhibitor, SARS PLpro yeast-1)
Cc1cccc(C(C)C)c1NC(=O)COC(=O)CCN1C(=O)C2CC=CCC2C1=O (configuration not stated)	none
C=C1C[C@@H]2[C@H]3CCC4=CC(=O)C=C[C@]4(C)[C@@]3(F)[C@@H](O)C[C@]2(C)[C@]1(O)C(=O)COC(C)=O	none (no result: AMA1-RON2 inh, RE007 growth inh, LmPK inhibitor, SARS PLpro yeast-1)
O=C(O)COc1ccccc1/C=N/NC(=O)CNC(=O)c1ccco1	SARS PLpro yeast-1 0.4µM | SARS PLpro yeast-2 inactive
O=C(COc1nsnc1N1CCOCC1)N/N=C/c1ccccc1O	SARS PLpro yeast-1 inconclusive | SARS PLpro yeast-2 inactive
CC(C)(C)c1ccc2cccc(F)c2n1	none (no result: LmPK inhibitor, SARS PLpro yeast-1)
CC(C)CC(=O)NN(C)c1nc(-c2ccccc2)nnc1C(F)(F)F	SARS PLpro yeast-1 inconclusive | SARS PLpro yeast-2 inactive
CC(=O)c1cc(F)c(N2CCOCC2)cc1C	none
O=C(COC(=O)c1ccc2ncsc2c1)Nc1ncc(Cl)cc1Cl	SARS PLpro yeast-1 22µM | SARS PLpro yeast-2 inactive
CCOC(=O)C1CCN(C(=O)CN(c2cc(OC)ccc2OC)S(=O)(=O)c2ccccc2)CC1	none
CC1(c2cccc(Br)c2)NC(=O)N(CC(=O)c2ccc3c(c2)OCO3)C1=O (configuration not stated)	none (no result: LmPK inhibitor, SARS PLpro yeast-1)
CCOC(=O)C1CCN(C(=O)CN(c2cc(Cl)ccc2OC)S(=O)(=O)c2ccccc2)CC1	SARS PLpro yeast-1 inconclusive | SARS PLpro yeast-2 inactive
COc1ccc(C(C)NC(=O)c2ccccc2Cl)cc1OC (configuration not stated)	SARS PLpro yeast-1 11µM | SARS PLpro yeast-2 active
Cc1c(Cl)cccc1NC(=S)NCc1cccs1	SARS PLpro yeast-1 14µM | SARS PLpro yeast-2 active
S=C(NCc1cccs1)Nc1cccc(Cl)c1Cl	SARS PLpro yeast-1 inconclusive

Source: PubChem BioAssay
